# NOD2-RIPK2 inh = inhibitors of human NOD2-RIPK2 interaction; inhibition, % at 4.98 µM; CHO BLA complementation NOD2-RIPK2, CCF4 ratio; hit rate 0.38% among 360,000; O43353; in the data active means inhibition above about 21%;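 further: 0% = vehicle only and 100% = reference blocker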
# m5-HT2A agonist = agonists of mouse serotonin 5-HT2A receptor (HTR2A); P35363; CHO-K1 mHTR2A beta-arrestin complementation, luminescence; percent of 30 µM serotonin response; activation, % at 7.6 µM; hit rate 0.66% among 360,000; AID 624169;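 active means activation above a run cutoff, the mean activation of all tested compounds plus 3 SD, cut at about 14% in these data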;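 further: 0% = plate median of compound wells and 100% = 30 µM serotonin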
# ANO1 block = inhibitors of mouse TMEM16A calcium-activated chloride channel | HEK293 TMEM16A/YFP iodide influx fluorescence, ionomycin | normalized B-score (activity score, 25-100; higher = stronger inhibition) at 10 µM | hit rate 1.2% among 310,000 | AID 588511;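 active means ratio plate-corrected score three or more library SD toward inhibition, starting fluorescence score within five deviations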;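 further: score derived from kinetic fluorescence span divided by baseline fluorescence per well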
# TLR4 MyD88 comp = inhibitors of human TLR4-MyD88 binding | HeLa CL3-4 TLR4/MyD88 BLA complementation, FRET ratio | inhibition, % at 8.4 µM | hit rate 0.18% among 200,000 | AID 861; in the data active means inhibition above about 25%;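 further: 0% = vehicle and 100% = reference inhibitor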
# TLR9-MyD88 block = blocks human TLR9 binding to MyD88 | Q9NR96+Q99836 | CHO BLA complementation TLR9-MyD88, CCF4 FRET ratio | inhibition, % at 4.98 µM | hit rate 0.21% among 340,000;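 active means inhibition above the mean over all tested compounds plus 3 SD, cut at about 21% in these data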;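 further: 0% = DMSO only wells and 100% = clavulanate BLA inhibitor control wells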
# ANO1 activ = mouse TMEM16A channel activation, primary screen; hit rate 0.3% among 340,000; HEK293 TMEM16A/YFP-H148Q/I152L, iodide quench fluorescence; hits give low values; Q8BHY3; B-score at 10 µM;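 active means fluorescence-ratio B-score plate-corrected deviation score at least 3 library SD below zero, with starting fluorescence score within 5 deviations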;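 further: channel opened by trigger with iodide after compound preincubation; score built on the fluorescence ratio of max minus min over baseline; more negative score means more quench and so TMEM16A activation or potentiation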
# TMEM16A reconf = TMEM16A (mouse) chloride channel inhibition, re-confirmation; hit rate 39% among 2,300; inhibition, % at 10 µM; HEK293 TMEM16A/YFP-H148Q, iodide quench fluorescence; ionomycin added to raise cell calcium; shares compounds with ANO1 block; AID 652189;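 active means mean duplicate percent inhibition, scaled so buffer wells are 0 and the reference blocker 100, over three buffer SD above buffer mean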
# TMEM16A Ca cntr = alters calcium mobilization in TMEM16A HEK293 cells, counter-screen. shares compounds with ANO1 block. TMEM16A/YFP HEK293, Fluo4 calcium mobilization. calcium response (% of ionomycin), % at 10 µM. hit rate 2% among 2,300. AID 652231;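 active means duplicate-averaged calcium signal over 20% of the ionomycin maximum, relative to buffer baseline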;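 further: each well's signal is peak minus trough fluorescence divided by its pre-addition baseline; 0% = buffer wells and 100% = ionomycin wells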
# Parental YFP cnt = counter-screen for TMEM16A inhibitors: effect in parental YFP-HEK293 cells; shares compounds with ANO1 block; iodide YFP quench, ionomycin; YFP ratio F(max-min)/F0 at 10 µM; 2,300 tested, under 10 active; AID 652233;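 active means yellow fluorescent protein signal ratio exceeding the buffer control mean by over 5 SD of those controls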;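 further: ratio is mean of duplicate wells from kinetic YFP trace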
# ClC-1 rat inh = rat ClC-1 inhibition, TMEM16A specificity screen; 2,300 tested, under 10 active; CHO ClC-1-YFP, iodide influx fluorescence quench; iodide control reads 0, buffer control 100; shares compounds with ANO1 block; ratio percent, % at 10 µM;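 active means duplicate-mean ratio percent above the mean of iodide-only control wells, which defines zero, plus 5 of their SD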;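 further: higher percent means stronger block of ClC-1 iodide influx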
# Target sequence (P35524 whole entry, looked up): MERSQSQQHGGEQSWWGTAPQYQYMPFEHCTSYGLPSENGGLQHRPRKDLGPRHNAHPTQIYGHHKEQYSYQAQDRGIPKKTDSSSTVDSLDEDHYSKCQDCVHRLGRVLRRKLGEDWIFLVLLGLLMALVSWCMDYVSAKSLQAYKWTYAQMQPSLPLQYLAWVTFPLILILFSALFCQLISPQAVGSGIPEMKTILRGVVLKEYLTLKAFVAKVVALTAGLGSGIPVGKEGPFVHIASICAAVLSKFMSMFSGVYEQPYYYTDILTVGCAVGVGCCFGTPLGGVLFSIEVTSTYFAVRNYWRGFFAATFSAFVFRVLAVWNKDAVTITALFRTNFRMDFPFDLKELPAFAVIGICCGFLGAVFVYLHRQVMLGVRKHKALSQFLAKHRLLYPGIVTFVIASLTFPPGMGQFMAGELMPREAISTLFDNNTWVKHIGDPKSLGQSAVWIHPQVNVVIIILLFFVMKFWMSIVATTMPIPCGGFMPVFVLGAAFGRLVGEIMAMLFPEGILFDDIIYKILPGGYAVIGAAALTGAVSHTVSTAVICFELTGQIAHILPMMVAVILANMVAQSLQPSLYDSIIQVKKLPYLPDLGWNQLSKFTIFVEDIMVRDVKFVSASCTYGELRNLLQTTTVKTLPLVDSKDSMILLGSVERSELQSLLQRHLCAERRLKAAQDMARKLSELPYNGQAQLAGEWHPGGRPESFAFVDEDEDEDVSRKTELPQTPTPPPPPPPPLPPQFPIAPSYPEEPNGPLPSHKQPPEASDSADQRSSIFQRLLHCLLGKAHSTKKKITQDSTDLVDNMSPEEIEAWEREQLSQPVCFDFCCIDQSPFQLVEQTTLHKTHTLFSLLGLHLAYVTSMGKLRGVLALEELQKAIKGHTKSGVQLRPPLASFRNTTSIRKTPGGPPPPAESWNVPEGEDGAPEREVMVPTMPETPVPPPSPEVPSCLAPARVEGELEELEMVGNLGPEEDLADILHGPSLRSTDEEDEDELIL
# * marks the source's active call; other numbers are inactive results; i = inactive; / = not tested or not shown. In the library only some 2.4% were active in any assay of this set; here they are far more common.
SMILES,NOD2-RIPK2 inh,m5-HT2A agonist,ANO1 block,TLR4 MyD88 comp,TLR9-MyD88 block,ANO1 activ,TMEM16A reconf,TMEM16A Ca cntr,Parental YFP cnt,ClC-1 rat inh
COc1ccc(CNC(=O)C2=C(C)C(=O)OC23CCC(C)CC3)cc1 (configuration not stated),-1,-5,i,0,-5,i,/,/,/,/
CN1CCN(C(=O)NC2CCCN2S(=O)(=O)c2ccc(Cl)cc2)CC1 (configuration not stated),-9,-2,i,5,5,i,i,i,-1,-2
Nc1nc(Cl)cc(N2CCC(c3cc(-c4ccc(Cl)cc4Cl)n[nH]3)CC2)n1,-5,2,100*,7,-1,i,i,i,-1,-6
Cc1ccc(Cl)cc1N1CCN(C(=O)COc2ccc(S(=O)(=O)NC(C)C)cc2)CC1,-3,-6,25*,3,-6,i,i,i,-0.85,-13
Cc1ccc2[nH]c3c(N4CCN(Cc5ccc6c(c5)OCO6)CC4)ncnc3c2c1,/,/,/,-14,/,/,/,/,/,/
COc1ccccc1OCC(=O)NCC1CCCCC1,7,-3,100*,-3,-3,i,i,i,-1.1,-19
COc1cccc(/C=c2/s/c(=C(\C#N)C(=O)N3CCOCC3)n(-c3ccccc3)c2=O)c1,7,5,i,0,0,i,/,/,/,/
CCn1c(SCC(=O)N2CCOCC2)nc2oc3c(Cl)cc(Cl)cc3c(=O)c2c1=O,/,/,i,2,/,/,32%*,i,-0.31,10
NC(N)=N/N=C/c1ccc2cccc(OCc3ccccc3)c2n1,-6,0,25*,/,11,i,i,i,-1,-14
Cc1ccc(S(=O)(=O)N2CCCC2C(=O)OCC(=O)Nc2ccc3c(c2)OCO3)cc1 (configuration not stated),5,-1,i,2,-20,i,/,/,/,/
Cc1[nH]c(C)c(S(=O)(=O)Nc2ccccc2Cl)c1C(=O)N1CCCC1,-5,-1,i,/,-5,i,/,/,/,/
Cc1cc(C)cc(NC(=O)C2(c3ccccc3)CC2(Cl)Cl)c1 (configuration not stated),0,-8,25*,-7,-4,i,i,i,-1.3,-6
O=C1NC[C@H](CCCCN2CCN(Cc3ccccc3)C(=O)C2=O)N(CC2CCCCC2)C1=O,-1,-4,/,/,/,/,/,/,/,/
CC[C@@]1(O)C(=O)OCc2c1cc1n(c2=O)Cc2cc3c(N)cccc3nc2-1,-1,14,i,/,1,i,/,/,/,/
COc1cccc(-c2nnn(CCc3nn[nH]n3)n2)c1,4,6,i,0,7,i,/,/,/,/
COCCNC(=O)CN1CCCCCC1,-8,-1,i,-14,-12,i,/,/,/,/
O=C(Nc1nnc(-c2ccccc2Cl)o1)c1nc2ccccc2s1,1,1,100*,-1,-3,i,i,i,-1.1,-16
Cc1cc(N2CCCC2=O)cc(C)c1S(=O)(=O)NCCOc1ccc(C(C)(C)C)cc1,0,4,25*,3,-1,i,i,i,-1.1,-29
O=C(CCc1ccc(F)c(F)c1)NC1CCCN(Cc2ccc(Cl)cc2)C1 (configuration not stated),-4,3,i,/,-7,i,/,/,/,/
Cc1cccc(C)c1-n1ncc(C(=O)NC2CCCC2)c1C1CCNCC1,0,0,i,/,0,i,/,/,/,/
Cc1nc2ccccc2n1CC(O)COCC1CC=CCC1 (configuration not stated),13,6,100*,-2,0,i,i,i,-0.96,-14
CCN(CC)C(=O)C1=C(C)N(Cc2ccccc2)C(=O)C(CC(=O)NCC2CCCCC2)C1 (configuration not stated),-4,5,/,/,4,/,/,/,/,/
COc1ccc(NC(=O)C2(C)Cc3c(-c4cccc(C(N)=O)c4)ccnc3O2)cn1 (configuration not stated),-5,14,/,/,/,/,/,/,/,/
Cc1cccc(S(=O)(=O)C(C#N)c2nc3ccccc3nc2N2CCOCC2)c1 (configuration not stated),9,6,100*,-5,1,i,i,i,-1,-14
Cc1c(C(=O)NCC2COc3ccccc3O2)oc2ccc(S(=O)(=O)N(C)C3CCCCC3)cc12 (configuration not stated),6,5,i,1,-5,i,/,/,/,/
SMILES,NOD2-RIPK2 inh,m5-HT2A agonist,ANO1 block,TLR4 MyD88 comp,TLR9-MyD88 block,ANO1 activ,TMEM16A reconf,TMEM16A Ca cntr,Parental YFP cnt,ClC-1 rat inh
CCOC(=O)CC1C(=O)NCCN1C(=S)Nc1ccccc1 (configuration not stated),-9,9,i,8,5,i,/,/,/,/
O=C(CC12CC3CC(CC(Br)(C3)C1)C2)Nc1cccc(S(=O)(=O)NC2=NCCC2)c1,-7,0,i,9,3,i,/,/,/,/
O=C(CNC(=S)NC(=O)C1CCCCC1)c1ccccc1,0,1,i,-21,-4,i,/,/,/,/
CC(C)C(Nc1ccc(S(=O)(=O)N2CCOCC2)cc1[N+](=O)[O-])C(=O)O (configuration not stated),-6,0,i,0,-13,i,/,/,/,/
COC(=O)[C@@]1(C)[C@H]2C(=O)N(C)C(=O)[C@H]2[C@H]2CN=C(SCC(=O)c3ccccc3)N21,13,0,/,/,-2,/,/,/,/,/
CC(C)N(CCNC(=O)c1ccc(NC2=NC3CS(=O)(=O)CC3S2)cc1)Cc1ccco1 (configuration not stated),-9,3,i,/,3,i,/,/,/,/
N#CCC(=O)Nc1ccc(C(=O)OCC(=O)Nc2ccccc2-c2ccccc2)cc1,-18,4,100*,7,/,i,i,i,-1.1,-10
Cc1ccc(-c2ccc(=O)n(CC(=O)Nc3ccc4c(c3)OCCO4)n2)cc1,6,-2,i,4,-7,i,/,/,/,/
CC1CCN(C(=O)CN2C(=O)NC(c3ccccc3)(c3ccccc3)C2=O)CC1,-2,5,/,/,-8,i,/,/,/,/
N#CC(c1ccccc1)c1ccc2c(C(F)(F)F)cc(C(F)(F)F)nc2n1 (configuration not stated),1,3,100*,13,-3,i,42%*,i,-0.84,16
CC(C)c1ccc(N(CC(=O)NC2CCCC2)C(=O)CCC(=O)Nc2nccs2)cc1,-7,5,i,/,-4,i,/,/,/,/
COc1ccccc1Cn1c(=S)[nH]c2ccccc2c1=O,-1,11,i,/,-11,i,/,/,/,/
O=C(Nc1ccc(Cl)cc1)c1csc(Cc2ccccc2)n1,0,-1,25*,-4,6,i,30%*,i,-0.87,-4

# Compound activity (PubChem)
